In PubChem BioAssay:
Values without a mark were called inactive. How the calls were made is not given here.

target: Pantothenate synthetase (Mycobacterium tuberculosis (strain ATCC 25618 / H37Rv)) (UniProt P9WIL5); assay: Coupled enzyme confirmation of inhibitors against recombinant Mtb PanC (AID 375); settings: coupled enzyme assay; at 10 µM, stronger effect = higher value;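 further: 0% = full reaction with vehicle and 100% = no enzyme background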
Sequence (P9WIL5 whole entry, looked up): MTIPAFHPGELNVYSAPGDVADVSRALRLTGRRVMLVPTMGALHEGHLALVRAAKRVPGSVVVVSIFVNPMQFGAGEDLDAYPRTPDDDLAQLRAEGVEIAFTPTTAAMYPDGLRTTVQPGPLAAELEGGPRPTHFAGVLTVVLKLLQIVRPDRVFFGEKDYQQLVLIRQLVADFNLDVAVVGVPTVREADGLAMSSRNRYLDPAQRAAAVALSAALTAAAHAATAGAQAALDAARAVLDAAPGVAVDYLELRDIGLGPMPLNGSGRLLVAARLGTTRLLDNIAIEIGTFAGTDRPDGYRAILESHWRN

| SMILES | inhibition |
| --- | --- |
| CC1=C(C(=O)N2CCCCC2)C2(CCC(C)CC2)OC1=O (stereo not given) | 12% |
| CCC(C)N=C1SCC(C)(/C=N/O)S1 (stereo not given) | 0% |
| Cn1c(NCc2cccc(Br)c2)nc2ccccc21 | 1% |
| COc1ccc(S(=O)(=O)NCC(=O)N(CC(=O)NCC2CCCO2)c2ccccc2C)cc1 (stereo not given) | 8% |
| CCOC(=O)C1=C(C)NC(=O)C(C#N)C1c1ccco1 (stereo not given) | 5% |
| O=C(CN1C(=O)c2cccc3cccc1c23)Nc1ccccc1C(=O)NCc1ccco1 | 0% |
| CC(C)(C)NC(=O)C(c1ccco1)N(C(=O)Cn1nnc(-c2ccc(F)cc2)n1)c1ccccc1 (stereo not given) | 0% |
| Oc1c(I)cc(Cl)c2cccnc12 | 4% |
| C/C(=N\O)C(=O)C(CN1CCCCC1)CN1CCCCC1 | 0% |
| COc1ccc(CN2C(=O)C(O)(CC(=O)c3c(C)n[nH]c3C)c3ccccc32)cc1OC (stereo not given) | 0% |
| O=C(NC12CC3CC(CC(C3)C1)C2)c1cncc(O)c1 | 2% |
| N#Cc1c(N)n(CCNC(=O)c2cccs2)c2nc3ccccc3nc12 | 9% |
| CCC(C)(C(=O)NC1CCCCC1)N(Cc1ccco1)C(=O)c1cnccn1 (stereo not given) | 3% |
| CCOC(=O)c1csc(NC(=O)C2CCCCC2)n1 | 2% |
| COCCOC(=O)C1=C(C)N=c2s/c(=C\c3cccs3)c(=O)n2C1c1cccs1 (stereo not given) | 1% |
| C/C(=N\O)C(C)/[N+]([O-])=C/c1nc(C)c(C)n1O (stereo not given) | 0% |
| CC1(C)NC(=O)N(CCOc2cccc(Cl)c2Cl)C1=O | 0% |
| COC(=O)c1sccc1NC(=O)c1ccco1 | 1% |
| Cc1onc(-c2ccccc2Cl)c1C(=O)Nc1cccc(-c2cn3cccnc3n2)c1 | 7% |
| CCOc1ccc(-c2nc(N)ncc2-c2ccccc2)c(O)c1 | 0% |

| SMILES | inhibition |
| --- | --- |
| COc1ccc(C(=O)N2CCSC2=S)cc1OC | 0% |
| O=C(CCCn1c(=O)c2sccc2n(Cc2ccc(F)cc2)c1=O)NCc1ccco1 | 1% |
| COCCn1nnnc1SCC(=O)N1CCCCC1 | 0% |
| C(=N\c1c(-c2ccccc2)nc2n1CCS2)/c1ccccc1 | 4% |
| Nc1nc(N2CCN(C/C=C/c3ccccc3)CC2)nc2ccccc12 | 7% |
| O=C1CC(N2CCOCC2)C(=O)N1c1ccc2c(c1)OCO2 (stereo not given) | 1% |
| CC(NC(=O)OCc1ccccc1)C(=O)N1CC(O)CC1C(=O)O (stereo not given) | 0% |
| Cc1noc(C)c1S(=O)(=O)N1CCC(C(=O)N2CCN(Cc3ccc4c(c3)OCO4)CC2)CC1 | 0% |
| Cc1ccc(CCNC(=O)C2CCCN(S(=O)(=O)c3cnc[nH]3)C2)cc1 (stereo not given) | 2% |
| Oc1c(Cl)cc(Cl)c2c1NCCC2 | 1% |
| N#CCCNCC1(c2ccccc2)CCCC1 | 7% |
| O=C(CC(SCCO)c1ccc2c(c1)OCO2)c1ccco1 (stereo not given) | 0% |
| COc1ccccc1OCCn1c(=O)sc2ccccc21 | 0% |
| CCOC(=O)N1CCN(S(=O)(=O)c2cc(Cl)c(OC)cc2Cl)CC1 | 0% |
| CCOc1ccc(/C=N/n2cnnc2)cc1 | 3% |
| CCCCCCCC(=O)OCC(=O)[C@@]1(O)CC[C@H]2[C@@H]3CCC4=CC(=O)CC[C@]4(C)[C@H]3[C@@H](O)C[C@@]21C | 1% |
| CC(=O)O[C@]1(C(C)=O)CC[C@H]2[C@@H]3C[C@H](C)C4=CC(=O)CC[C@]4(C)[C@H]3CC[C@@]21C | 0% |
| N#CC1=C(N)OC2=C(CCC/C2=C/c2ccoc2)C1c1ccoc1 (stereo not given) | 2% |
| CC1(C)CC(=O)C2=C(C1)NC(=O)CC2c1ccc(N(CCC#N)CCC#N)cc1 (stereo not given) | 9% |
| O=S(=O)(Nn1cnnc1)c1ccccc1Cl | 0% |
